Reference: PubChem BioAssay (NCI)
This is part of a sample that, as a whole, favours compounds with a hit. Of some 83,000 tested, about 20% had one in any assay.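 The endpoint reported here, percent growth, reads 100 for growth as untreated, 0 for no net growth and -100 for all cells dead.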 Activity calls are given as the source filed them.

The compounds below were run on HL-60(TB) leukemia (assay: NCI-60 one-dose screen, 48 h (100 = growth as untreated, 0 = no growth, -100 = all killed)). Conditions: 10 µM unless noted.
Procedure: Growth inhibition of the HL-60(TB) human tumor cell line is measured as a screen for anti-cancer activity. Cells are grown in 96 well plates and exposed to the test compound for 48 hours. Compounds are tested at a single concentration, which is 10^-5 M for most compounds. The reported endpoint is percent growth (GI% or GIPRCNT), where numbers from 0 - 100% represent growth inhibition, and numbers from -100% - 0 represent cell death. For example, a value of 40 represents 60% growth inhibition. A value of 0 means no net growth occurred over the course of the experiment. A value of -40 indicates 40% of cells at the beginning of the experiment died by the end of the experiment. A value of -100 means all cells are dead at the end of the experiment.
NCI-60 Human Tumor Cell Lines Screen was performed using the standard one-dose NCI protocol, which is described in more detail at https://dtp.cancer.gov/discovery_development/nci-60/default.htm.
Compounds with GIPRCNT values below 10 were considered active. Activity score was based on GIPRCNT using the following formula: […]
Score is 0 for GIPRCNT values of 100 or above, 50 for GIPRCNT values of 0, and 100 for GIPRCNT values of -100.

SMILES	growth
COC1=CC(=O)C(OC)=C(OC)C1=O	61.4% (inactive)
O=C(Nc1ncc(Cc2ccccc2Cl)s1)c1ccc2c(c1)OCCO2	-56.8% (active)
CCN1CCN(C(=O)[C@]23CC[C@@H](C)[C@H](C)[C@H]2C2=CC[C@@H]4[C@@]5(C)C/C(=C/c6cccc(OC)c6OC)C(=O)C(C)(C)[C@@H]5CC[C@@]4(C)[C@]2(C)CC3)CC1	2.97% (active)
CN1CCN(c2ccc3nc(-c4[nH]ncc4Nc4ncnc5[nH]ccc45)[nH]c3c2)CC1	-28.6% (active)
O=C1NC(=S)NC(=O)C1=Cc1cn(Cc2cn(Cc3cccc4ccccc34)nn2)c2ccccc12	106% (inactive)
C=CC(=O)Nc1cccc(-c2nc(SC)nc(NCc3ccccc3)c2C#N)c1	50% (inactive)
CN(Cc1ccccc1)Cc1ccccc1	93.4% (inactive)
O=C1CSC(=S)N1/N=C/c1ccc(Cl)s1	91% (inactive)
CC/C=C\C[C@H]1CC=C2C(=O)C=C[C@@H]2CC=CCCCC(=O)O[C@@H](CCCCC)CC=C2C(=O)C=C[C@@H]2CC=CCCCC(=O)O[C@@H](CCCCC)CC=C2C(=O)C=C[C@@H]2CC=CCCCC(=O)O[C@@H](CCCCC)CC=C2C(=O)C=C[C@@H]2CC=CCCCC(=O)O1	-15.3% [7.9 µM] (active)
CC(=Nc1ccc(N(C)C)cc1)c1ccccc1	26.1% (inactive)
N#CCc1ccc([N+](=O)[O-])cc1	53.1% (inactive)
O=C(COc1ccc(Cl)cc1)N1CCN(Cc2ccc3c(c2)OCO3)CC1	109% (inactive)
O=C(/C=C/C12c3ccccc3C(c3ccccc31)C1C(=O)NC(=O)C12)c1ccncc1 (stereo not given)	2.98% (active)
C[N+](C)(C)C(=O)c1ccccc1	125% (inactive)
O=C(Nc1ccc(F)cc1)Nc1ccc(NC(=O)c2cc(Cl)nc3ccccc23)cc1	63.9% (inactive)
C[C@@H]1COC(Nc2ccc3ncnc(Nc4ccc(OCc5nccs5)c(Cl)c4)c3c2)=N1	31.3% (inactive)
O=C(Nc1ccc(Cl)c(Cl)c1)Nc1c(Oc2ccc(Cl)c(Cl)c2)ccc(Cl)c1S(=O)(=O)O	4.23% (active)
CNC(=O)c1cc(Oc2ccc3nc(NC(=O)Nc4ccc(Cl)cc4)sc3c2)ccn1	98.9% (inactive)
O=c1cc(-c2ccccc2)nc2cc(-c3ccco3)[nH]n12	82.7% (inactive)
COc1cccc(/C=C/C(=O)Nc2cc(OC)c3c(c2)OCO3)c1	78% (inactive)

SMILES	growth
CC(C)COCC(CN(Cc1ccccc1)c1ccccc1)N1CCCC1 (stereo not given)	82.4% (inactive)
C[C@H](CCCC(=O)NCC#CCN1CCN(C)CC1)[C@H]1CC[C@H]2[C@@H]3CC[C@@H]4CC(=O)CC[C@]4(C)[C@H]3CC[C@]12C	94.3% (inactive)
O=S(=O)(O)c1cc(O)c2c(N=Cc3ccccc3O)c(S(=O)(=O)O)ccc2c1	101% (inactive)
Cc1nn2c(-c3nc4ccc(Cl)cc4[nH]3)c(-c3ccc(F)cc3)nc2s1	117% (inactive)
CCCCCn1c(=N)n(CC(O)COc2cccc(C)c2)c2ccccc21 (stereo not given)	2.51% (active)
Cc1cc(-c2cc(O)ccc2Cl)cc2nnc(Nc3ccc(OCCN4CCCC4)cc3)nc12	-63.5% (active)
COc1cc(C(=O)OCCCCCCCCCCC[P+](c2ccccc2)(c2ccccc2)c2ccccc2)ccc1O	-56% (active)
Cc1ccc(NC(=O)Cn2c(Br)nc3c2c(=O)n(C)c(=O)n3C)cc1	102% (inactive)
COc1cccc(-c2cc(C(=O)Nc3ccc(/C=C/c4ccc(OC5CCN(C)CC5)cc4)cc3)ccc2OC)c1	9.98% (active)
[O-]c1c[n+](-c2ccc(Cl)cc2)no1	89.4% (inactive)
COc1cc2ncnc(Nc3ccc(S(=O)(=O)Nc4nccs4)cc3)c2cc1OCCCN1CCCC1	109% (inactive)
CCN(c1cc(-c2ccc(CN3CCC(/C=C/S(=O)(=O)c4ccccc4)CC3)cc2)cc(C(=O)NCc2c(C)cc(C)[nH]c2=O)c1C)C1CCOCC1	23.4% (inactive)
COc1cccc(NC(=O)c2sc3nc4c(cc3c2N)CCCC4)c1	5.68% (active)
CCCC1OC(c2ccc(C(C)C)cc2)OCC1CC (stereo not given)	92.7% (inactive)
C#C[C@@]1(O)[C@@H](CO)O[C@@H](n2cc(-c3ccco3)c3c(N)ncnc32)[C@@H]1O	89% (inactive)
CCN(CC)CC(O)CNc1c2ccc(Cl)cc2nc2ccc(OC)cc12 (stereo not given)	-0.864% (active)
O=C1/C=C/[C@@H](O)[C@@H]2C[C@@H](O)C[C@H]2/C=C/CCC[C@@H](C(F)(F)F)O1	104% (inactive)
COc1ccc(-c2nc(-c3nc4ccc(C)cc4[nH]3)cc3c2[nH]c2ccccc23)cc1	31.4% (inactive)
Cc1cc(Cl)ccc1Nc1nc(C(F)(F)F)ccc1C(=O)N/N=C/c1ccc(F)cc1	-35.6% (active)
COc1cccc(C2CC(=O)Nc3cc4c(cc32)OCO4)c1OC (stereo not given)	93.7% (inactive)
